# Most compounds without a hit are left out; they make up all but 27% or so of the library.
# Cav3 T inh = Cav3.2 calcium influx blockers – cell-based, Fluo-4 calcium fluorescence, FDSS, MLSMR library, primary screen; Voltage-dependent T-type calcium channel subunit alpha-1H (Homo sapiens), O95180; Cav3.2-expressing cells; hits give low values; B-score at 10 µM; 100,000 tested, 4% active; AID 449739, 2010;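 active = single-dose well whose peak fluorescence ratio is a statistical outlier from its plate by either plate-standardised score or position-corrected B-score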
# CYP2C19 inhib = blockers of cytochrome P450 2C19 activity – biochemical, luminescence, ADME assay, primary screen; AID 778, 2007; P33261; inhibition, % at 5 µM; CYP2C19 Supersomes, luciferin-H EGE luminescence, 30 min; 96,000 tested, 21% active;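 active = CYP2C19 inhibition above a set limit at 5 µM in the primary screen, cut at about 50% in these data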;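 note: plate controls were negative control wells for no effect and 2.5 mM tranylcypromine positive control for full effect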
# CYP2C19 activ = human CYP2C19 activators, primary screen, biochemical, luminescence; activation factor at 5 µM; recombinant CYP2C19, luciferin-H EGE luminescence; hits give high values; 0 = fully inhibited enzyme, 1 = untreated enzyme; AID 1025, 2008; Cytochrome P450 2C19 (Homo sapiens), P33261; 96,000 tested, under 10 active;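 active = activation factor of at least 2 at 5 µM in the primary screen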;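 note: 0 = wells with 2.5 mM tranylcypromine and 1 = vehicle-only wells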
# CYP2C9 inh = blockers of cytochrome P450 2C9 activity – biochemical, luminescence, ADME assay, primary screen | CYP2C9 Supersomes, luciferin-H conversion | inhibition, % at 5 µM | 96,000 tested, 20% active | AID 777, 2007;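 active = blocking of liver enzyme CYP2C9 beyond about 50% at 5 µM, limit read from the data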
# CYP2C9 act = human CYP2C9 activators, primary screen, biochemical, luminescence; Cytochrome P450 2C9 (Homo sapiens), P11712; recombinant CYP2C9, luciferin-H conversion; hits give high values; factor 1 = untreated enzyme, 0 = blocked; activation factor at 5 µM; 96,000 tested, 1.4% active;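 active = activation factor of 2 or more for CYP2C9 at a 5 µM dose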;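 note: 0 = sulfaphenazole-blocked wells and 1 = vehicle-only wells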
# Active calls of the source: *; / = no result shown.
SMILES,Cav3 T inh,CYP2C19 inhib,CYP2C19 activ,CYP2C9 inh,CYP2C9 act
CCn1c(=O)cc(SCC(=O)N2CCC3(CC2)OCCO3)c2ccccc21,0.561,39.0,0.6,-119.8,2.2*
C#CCN1C(=O)C2(C(C#N)=C(N)OC(C)=C2C(=O)OCc2ccccc2)c2ccccc21 (centres undefined),-0.86,38.6,0.6,30.7,0.7
CC(C)C12CN3CC(C(C)C)(CN(C1)C3c1cccnc1)C2=O (centres undefined),1.01,48.5,0.5,1.4,1
OC1(c2ccc(F)cc2)CC2CCC(C1)N2Cc1nnnn1C1CCCC1 (centres undefined),0.0038,87.7*,0.1,81.1*,0.2
CCOC(=O)C(O)(c1ccc(N(C)C(=O)COc2ccccc2)cc1)C(F)(F)F (centres undefined),0.434,/,/,/,/
O=C(Cc1ccccc1)N1CCN(Cc2cccnc2)CC1,0.842,75.5*,0.2,-1.3,1
COP(=O)(OC)C(NC(=O)C(C)(C)C)=C(Cl)Cl,-0.345,-15.2,1.2,-0.1,1
CCN(c1ccc(C(O)(C(=O)OC)C(F)(F)F)cc1)S(=O)(=O)c1ccc(C)cc1 (centres undefined),-4.9*,49.0,0.5,44.7,0.6
CCCC/C(C)=C/[C@@H](NP(=O)(c1ccccc1)c1ccccc1)c1ccccc1,-2.28,/,/,/,/
OCCN(CC#CC(O)(c1ccccc1)C1CCCC1)CCO (centres undefined),-0.184,31.0,0.7,-6.2,1.1
CCc1sc(C(=O)N2CCC3(CC2)OCCO3)cc1Br,-0.138,96.5*,0,-65.2,1.7
O=C1C2(c3ccccc3)CN3CN(C2)CC1(c1ccccc1)C3,0.29,54.9*,0.5,-21.3,1.2
COc1ccc(N2C(=O)NC(=O)C(CCc3ccncc3)(CCc3ccncc3)C2=O)cc1,0.572,/,/,/,/
O=c1c2ccccc2nc(-c2ccccc2)n1-c1ccncc1,-0.0669,20.7,0.8,7.5,0.9
CCOP(=O)(CN(CC)CCNP(=O)(OCC)OCC)OCC,-0.212,-7.2,1.1,-9.1,1.1
CCS(=O)(=O)N1CCCC(C(=O)N2CCC3(CC2)OCCO3)C1 (centres undefined),0.725,58.0*,0.4,14.8,0.9
O=C1C(=O)c2ccccc2-c2ccccc21,-0.104,98.1*,0,93.3*,0.1
O=C(c1ccco1)c1cn(Cc2ccc(Cl)cc2)c2ccccc12,-2.84,83.5*,0.2,93.6*,0.1
Cc1ccccc1Cc1c(C)nc2nc(SCC(=O)N3CCC4(CC3)OCCO4)nn2c1C,2.92,47.1,0.5,89.3*,0.1
COc1ccccc1N1CCN(Cc2c(F)cccc2Cl)CC1,-0.426,97.4*,0,68.4*,0.3

# Bioassay records: PubChem, several laboratories
